# Data: the supplement of paper PMC10338343
# ± gives the standard deviation.
# How the values were obtained:
# [1] = test system: MILI (PIWIL2) piRISC loaded with piRNA #1 (26 nt); experiment: pre-steady-state target cleavage rate (min^-1); guide: piRNA #1 5'p-UGAGGUAGUAGGUUGUAUAGUAUCCA; higher = faster piRNA-guided slicing of the target; conditions: auxiliary factor: 500 nM mouse GTSF1
# Outline: (§1)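 Cleave-'n-Seq used a transcribed, DNA-blocked target RNA library at 0.1 nM and active affinity-purified piRISC with one synthetic guide at 1 nM, with or without 500 nM GTSF1 partner protein, in HEPES–potassium acetate buffer at 33 °C for 0–8 or 0–960 min. Uncleaved targets were sequenced and normalised to depth and to weakly complementary targets, and three trials were pooled with k3 capped at 0.0001 min^-1. The pre-steady-state cleavage rate was estimated by a burst-and-steady-state fit.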
# [2] = test system: EfPiwi piRISC loaded with piRNA #1 (26 nt); experiment: pre-steady-state target cleavage rate (min^-1); auxiliary factor: 500 nM Ephydatia muelleri Gtsf1; guide: piRNA #1 5'p-UGAGGUAGUAGGUUGUAUAGUAUCCA; MIWI and MILI are mouse PIWI proteins and EfPiwi is from a freshwater sponge; tags in brackets are library labels; higher = faster piRNA-guided slicing of the target
# Outline: as §1
Sequence,pre-steady-state target cleavage rate [1],pre-steady-state target cleavage rate [2]
GGAGUGGAUACUAUACAACCUACUUCCUCA,0.00401 ± 0.0017,0.00544 ± 0.0029
GGAGUGGAUACUAUACAACCAACAACCUCA,0.00386 ± 0.0015,0.00217 ± 0.0016
GGAGACCUAUCUUAUACAACCUACUACCUCA,0.145 ± 0.031,0.0118 ± 0.0052
GGAGACCUAUGAUAACAACCUACUACCUACA,0.0036 ± 0.0024,< 0.0001
GGAGACGAAACUAUACAAGCUACUACCUCA,0.242 ± 0.02,0.00338 ± 0.0017
GGAGAGGAUACUAUACAAGCUACUACGUCA,0.19 ± 0.02,0.00403 ± 0.0018
GGAGACGAUACUAUACAACCUAACUACCUCA,0.0232 ± 0.0036,0.0045 ± 0.0021
GGAGAGGAUACUAUACAACCUACUACGACA,0.0606 ± 0.017,0.0044 ± 0.0023
GGAGACCUAUCAUAACAACCUACUACCUCA,0.0143 ± 0.0053,0.00531 ± 0.0037
GGAGAGGAAUCUAUACAACCUACUACCUCA,0.199 ± 0.015,0.00943 ± 0.0056
GGAGUCCAUACUAUACAACCUACUACCUCA,0.181 ± 0.015,0.0575 ± 0.019
GGAGACCAUACCUAUACAACCUACUACCUCA,0.152 ± 0.034,0.0273 ± 0.011
GGAGACCAAACUAUACAACCUACUACCUCA,0.131 ± 0.036,0.0177 ± 0.0063
GGAGUCGAUACUAUACAUCCUACUACCUCA,0.313 ± 0.017,0.0165 ± 0.007
GGAGAGGAUACUAUAGAUCCUACUACCUCA,0.242 ± 0.024,0.00654 ± 0.0034
GGAGACCAUACUAUACAACCUACUACCUGCA,0.213 ± 0.023,0.00318 ± 0.002
GGAGAGGAUACUAUACCAACCUACUACCUCA,0.0443 ± 0.0084,0.00837 ± 0.0039
GGAGUGGAUGACUAUACAACCUACUACCUCA,0.0838 ± 0.019,0.00475 ± 0.0037
GGAGACCUAACUAUACAACCUACUACCUGCA,0.149 ± 0.034,0.0711 ± 0.039
GGAGUGGAUACUAUACAACCUUCAACCUCA,0.00344 ± 0.0019,0.00298 ± 0.0018

Sequence,pre-steady-state target cleavage rate [1],pre-steady-state target cleavage rate [2]
GGAGAGGAUAAUAUACAACCUACUACCUCA,0.135 ± 0.01,0.00772 ± 0.0036
GGAGUGGAUACUAUACAACCUACUACCGUCA,0.0282 ± 0.006,0.00748 ± 0.0027
GGAGACCUUUCAAUACAACCUACUACCUCA,0.0649 ± 0.017,0.00501 ± 0.0042
GGAGACCUAUCUAUGACAACCUACUACCUCA,0.0545 ± 0.0096,0.00594 ± 0.0037
GGAGAGGAUACUAUACAACGUACUACCACA,0.0287 ± 0.0041,0.00287 ± 0.0018
GGAGAGGAUACUAUCACAACCUACUACCUCA,0.136 ± 0.011,0.0777 ± 0.031
GGAGACCUAACUAUACAACCUACUACGACA,0.118 ± 0.037,0.00325 ± 0.0029
GGAGACGAUACUAUCCAACCUACUACCUCA,0.175 ± 0.016,0.00717 ± 0.0028
GGAGACCUAACUAUACAAGCUAGUACCUCA,0.0871 ± 0.019,0.00423 ± 0.0037
GGAGACCAUACUAUACAAACCUACUACCUCA,0.0045 ± 0.003,0.00703 ± 0.0028
GGAGACCUCACUAUACAACCUACUACCUCA,0.252 ± 0.029,0.0184 ± 0.0086
GGAGAGGAUACUAUACAACCUUCUACCACA,0.00472 ± 0.0023,0.00468 ± 0.0021
GGAGACCAUACUAUACUACGUACUACCUCA,0.0334 ± 0.0056,0.00415 ± 0.0028
GGAGACGAUACUAUACAACCUAUACCUCA,0.0145 ± 0.0044,0.00289 ± 0.0018
GGAGACGAUACCUAUACAACCUACUACCUCA,0.104 ± 0.025,0.0601 ± 0.023
GGAGUGGAUACUAUUACAACCUACUACCUCA,0.155 ± 0.0095,0.131 ± 0.047
GGAGUUGGAUACUAUACAACCUACUACCUCA,0.184 ± 0.023,0.197 ± 0.056
GGAGAGGAUACUAUAGAACCUACUACCUCA,0.166 ± 0.013,0.00475 ± 0.0023
GGAGUGGAUACUAAACAAGCUACUACCUCA,0.211 ± 0.013,0.00401 ± 0.0019
GGAGACCAUACUUACAACCUACUACCUCA,0.0658 ± 0.012,0.00861 ± 0.0046

Sequence,pre-steady-state target cleavage rate [1],pre-steady-state target cleavage rate [2]
GGAGAGGAUACUAUACAUCCUACUACCUGA,0.00529 ± 0.0032,0.00462 ± 0.002
GGAGACGAAACAAUACAACCUACUACCUCA,0.167 ± 0.026,0.00789 ± 0.0038
GGAGUGGAUACUAUACAACCUAUUACCUCA,0.158 ± 0.014,0.0922 ± 0.034
GGAGUGGAUACUAUACUACCAACUACCUCA,0.00975 ± 0.0022,0.00428 ± 0.002
GGAGACCUUACUGUACAACCUACUACCUCA,0.163 ± 0.029,0.0146 ± 0.0073
GGAGACGAUACUAUACAAGCUACAACCUCA,0.211 ± 0.018,0.00442 ± 0.0022
GGAGAGGAUACUAUACAACCAACUACCUGA,0.00399 ± 0.0021,0.00332 ± 0.0017
GGAGACCUAACUAUACAACCUACUACCACA,0.176 ± 0.038,0.00545 ± 0.0034
GGAGACCUAUGUGAUACAACCUACUACCUCA,0.0354 ± 0.0073,0.0129 ± 0.0064
GGAGACCUUACUAUACACCCUACUACCUCA,0.058 ± 0.0099,0.00862 ± 0.0036
GGAGACGAUACUAGUACAACCUACUACCUCA,0.153 ± 0.013,0.0047 ± 0.0025
GGAGACGAUACUAUAGAACCAACUACCUCA,0.00326 ± 0.0028,0.00377 ± 0.002
GGAGACGAUACUAUACAACGCUACUACCUCA,0.00688 ± 0.0028,0.00969 ± 0.0037
GGAGUGGAUACUAUAGAACCUACUACCUCA,0.178 ± 0.0098,0.00377 ± 0.0019
GGAGACGAUACUAUACGACCUACUACCUCA,0.0963 ± 0.012,0.0807 ± 0.028
GGAGACGGUACUAUACAACCUACUACCUCA,0.187 ± 0.016,0.0154 ± 0.0059
GGAGACGAUACUAUUACAACCUACUACCUCA,0.172 ± 0.011,0.0508 ± 0.019
GGAGACGUACUAUACAACCUACUACCUCA,0.154 ± 0.015,0.0561 ± 0.022
GGAGUGCAUACUAUACAACCUAGUACCUCA,0.0477 ± 0.0091,0.00414 ± 0.0018
GGAGAGGAUACUAUACAACCUACUACCUGCA,0.137 ± 0.012,0.00613 ± 0.0026
